From PubChem BioAssay AID651692 (Broad Institute, 2012)
Entries with a potency or affinity are not part of this list. Active and inactive are the calls of the source.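 Rule for the calls: active = fitted half-maximal concentration for loss of cell signal no higher than twice the top valid tested concentration; inconclusive = flat curve at 30 to 70% inhibition, or poor fit; inactive = flat within 30%, signal rise, or potency above limit.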

Assay: MDA-MB-231 cell growth inhibition, dose response, cytotoxicity control for RAD54 inhibitor project, CellTiter-Glo luminescence, cherry-pick (AID 651692);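 note: more negative values mean stronger loss of viable cell signal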
Conditions: MDA-MB-231 viability, 24 h; series mostly up to 26 µM

| Compound | outcome |
| --- | --- |
| O=C(NN1CCOCC1)c1cc(-c2ccc(Cl)c(Cl)c2)nc2ccccc12 | inactive |
| COc1ccc(C)c2sc(N(CCN(C)C)C(=O)c3ccc4ccccc4c3)nc12 | inactive |
| COc1cccc2sc3ccc(NCCC4CCCN4C)cc3c(=O)c12 (stereo not given) | inactive |
| O=C(Nc1cccc([N+](=O)[O-])c1)c1cc(S(=O)(=O)N2CCOCC2)cs1 | inactive |
| CN1CCc2[nH]c3ccc(C(=O)NN)cc3c2C1 | inactive |
| O=C(Nc1ccc(C2=NCCN2)cc1)c1ccc(C(=O)Nc2ccc(C3=NCCN3)cc2)c(Cl)c1 | inactive |
| O=C(NCCCN1CCCC1)c1cc2c(Cl)nc3ccccc3c2s1 | inactive |
| COc1ccc(CCNc2c3ccccc3nc3ccccc23)cc1OC | inactive |
| Cc1cc(N2CCN(C)CC2)nc2ccc(NC(=S)NCCN3CCc4ccccc4C3)cc12 | inactive |
| CCN(CC)CCCNC(=O)c1cc2c(=O)[nH]c3ccc(C)cc3c2s1 | inactive |
| Cc1cc(-c2cc(NC=O)c3ncc(-c4cccc(C(=O)NCCN(C)C)c4)n3c2)cc(C)c1O | inactive |
| COc1cccc(-c2nc(NCCN3CCOCC3)c3ccccc3n2)c1O | inactive |
| C=CC(=O)Nc1ccc(N(C)c2ccnc(Nc3ccc(N4CCN(C)CC4)cc3)n2)cc1 | inactive |
| Cc1ccsc1-c1cc2nc(NCCCN(C)C)n(C)c(=O)c2s1 | inactive |
| Cc1ccc(-c2nc(N3CCN(C)CC3)c3ccccc3n2)cc1 | inactive |
| CN(C)CCCN1C(=O)c2cccc3cccc(c23)C1=O | inactive |
| Cc1cc(N2CCN(C)CC2)nc2ccc(NC(=S)NCCCN3CCN(C)CC3)cc12 | inactive |
| CCOC(=O)c1cnc2c(ccc3ccccc32)c1NCCCN(C)C | inactive |
| CCN1CCN(CCCNC(=O)c2cc3c(=O)[nH]c4ccccc4c3s2)CC1 | inactive |
| CCOc1cc2nc(-c3ccc(OC)c(OC)c3)nc(NCCCN3CCOCC3)c2cc1OC | inactive |

| Compound | outcome |
| --- | --- |
| CCN(CC)CC(=O)Nc1cc(N(C)C)nc2ccccc12 | inactive |
| CCCNc1nc2nc3ccccn3c(=O)c2cc1C(=O)NCCN1CCOCC1 | inactive |
| COc1ccc(-c2cnc3c(NC(C)=O)cc(-c4cccc(C(=O)NCCN(C)C)c4)cn23)cc1OC | inactive |
| CC1CCN(CCCNC(=O)c2cc3c(=O)n(C)c4ccccc4c3n2C)CC1 | inactive |
| CN(C)CCNC(=O)c1c(NC(=O)c2ccccc2)sc2c1CCCC2 | inactive |
| COc1ccc(-c2cc3nc(NCCCN(C)C)n(C)c(=O)c3s2)cc1OC | inactive |
| Nc1cccc2nc3ccccc3cc12 | inactive |
| Cc1ccc(S(=O)(=O)NCCCNS(=O)(=O)c2ccccc2[N+](=O)[O-])cc1 | inactive |
| CCN1CCN(c2cc(C)c3cc(NC(=S)N4CCC5(CC4)OCCO5)ccc3n2)CC1 | inactive |
| CN1CCN(c2nc(-c3cccc([N+](=O)[O-])c3)nc3ccccc23)CC1 | inactive |
| CCCCN(CC)CCNC(=S)Nc1ccc2nc(N3CCN(C)CC3)cc(C)c2c1 | inactive |
| Cc1cc(NCCCN(C)C)n2c(nc3ccccc32)c1C#N | inactive |
| COc1ccc2cc3cc(C(=O)NCCCN4CCOCC4)oc3nc2c1 | inactive |
| OCCCNc1c2ccccc2nc2ccccc12 | inactive |
| CCN1CCN(c2cc(C)c3cc(NC(=S)NCCCN4CCc5ccccc5C4)ccc3n2)CC1 | inactive |
| Cc1c(O)c(CN(C)C)cc2c1oc(=O)c1ccccc12 | inactive |
| CCN(CC)CCN(C(=O)C1=COCCO1)c1nc2c(OC)ccc(OC)c2s1 | inactive |
| N=c1c(C(=O)NCCN2CCOCC2)cc2c(=O)n3ccccc3nc2n1CCCN1CCOCC1 | inactive |
| COc1ccc(-c2cc3nc(NCCN4CCCC4)n(C)c(=O)c3s2)cc1OC | inactive |
| O=C(CN1CCCCC1)n1c2ccccc2c2ccccc21 | inactive |
